Reference: PubChem BioAssay (NCATS)
Results filed as inconclusive are left out. Values without a mark were called inactive. Activity calls are given as the source filed them. Calls come from the whole dose curve; as a rule, active = well fitted inhibition curve with a large enough effect; inconclusive = small, poorly fitted or top-dose-only effect; inactive = flat fitted curve, though single readings scatter.

The compounds below were run against Voltage-gated inwardly rectifying potassium channel KCNH2 (Homo sapiens) (UniProt Q12809) (assay: qHTS Assay for Small Molecule Inhibitors of the Human hERG Channel Activity (AID 588834;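 note: lower thallium flux fluorescence means stronger hERG block; nearly all actives have a fitted effect of over 50% in size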; for activity change, negative = inhibition: top concentration of the series differs between compounds)). Conditions: U2OS BacMam hERG, FluxOR thallium flux fluorescence; series mostly up to 46.1 µM; activity change, negative = inhibition: at the top concentration.
In short: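 Cells were infected with hERG-BacMam virus for 4 hrs at room temperature, grown overnight, then seeded at 2000/well. After dye loading and roughly 10 min compound treatment, thallium influx was triggered and fluorescence recorded.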
% is set by controls: 0 for no effect and ±100 for the full control effect; potency is the fitted concentration of half-maximal effect.

Chain of Voltage-gated inwardly rectifying potassium channel KCNH2 (Homo sapiens) (Q12809 whole entry, looked up): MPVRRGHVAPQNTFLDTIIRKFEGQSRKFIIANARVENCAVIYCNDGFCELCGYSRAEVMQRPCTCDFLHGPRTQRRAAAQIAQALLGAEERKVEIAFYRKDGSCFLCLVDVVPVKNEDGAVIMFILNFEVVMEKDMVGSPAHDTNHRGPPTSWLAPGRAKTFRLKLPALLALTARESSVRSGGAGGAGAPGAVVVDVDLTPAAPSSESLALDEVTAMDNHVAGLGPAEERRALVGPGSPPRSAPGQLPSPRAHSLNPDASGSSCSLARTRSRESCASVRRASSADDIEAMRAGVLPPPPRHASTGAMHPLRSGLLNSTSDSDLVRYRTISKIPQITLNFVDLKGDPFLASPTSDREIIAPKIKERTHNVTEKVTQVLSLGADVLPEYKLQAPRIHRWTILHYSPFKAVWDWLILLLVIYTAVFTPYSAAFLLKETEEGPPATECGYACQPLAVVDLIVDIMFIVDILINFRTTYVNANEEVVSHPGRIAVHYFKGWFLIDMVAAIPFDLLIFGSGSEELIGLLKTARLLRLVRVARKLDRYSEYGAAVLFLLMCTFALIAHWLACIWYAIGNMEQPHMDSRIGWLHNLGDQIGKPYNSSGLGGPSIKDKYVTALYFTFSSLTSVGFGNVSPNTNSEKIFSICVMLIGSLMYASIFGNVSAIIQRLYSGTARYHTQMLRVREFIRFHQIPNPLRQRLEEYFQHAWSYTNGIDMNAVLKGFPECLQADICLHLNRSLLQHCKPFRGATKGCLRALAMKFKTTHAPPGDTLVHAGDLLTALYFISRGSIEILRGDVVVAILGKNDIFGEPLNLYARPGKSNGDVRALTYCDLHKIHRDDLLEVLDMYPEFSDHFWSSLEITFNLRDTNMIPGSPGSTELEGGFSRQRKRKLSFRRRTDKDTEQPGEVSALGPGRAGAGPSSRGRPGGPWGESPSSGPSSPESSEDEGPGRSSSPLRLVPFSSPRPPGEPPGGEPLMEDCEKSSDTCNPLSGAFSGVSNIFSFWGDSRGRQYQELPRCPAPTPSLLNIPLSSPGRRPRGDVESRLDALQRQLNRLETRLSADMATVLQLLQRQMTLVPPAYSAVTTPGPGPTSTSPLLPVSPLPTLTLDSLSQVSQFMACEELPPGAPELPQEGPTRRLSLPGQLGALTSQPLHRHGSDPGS

Going from `O=c1[nH]c2cc(Cl)c(Cl)cc2[nH]c1=O` to `COc1cc2c(CCNC(C)=O)c[nH]c2cc1Cl`, the “activity change, negative = inhibition” value rises from 1.72% to 8.61%.

Going from `O=C(O)CNC(=O)C(CS)Cc1ccccc1` (centres undefined) to `O=C1C(SCCO)=C(SCCO)C(=O)c2ccccc21`, the “activity change, negative = inhibition” value rises from -1.19% to 11.5%.

Going from `NCCCS(=O)(=O)O` to `CCCCCC[C@@H](O)C/C=C\CCCCCCCC(=O)O`, the “activity change, negative = inhibition” value falls from 20.7% to -4.94%.

Compared with `Clc1ccccc1-c1nc(-c2ccncc2)no1`, `COc1ccc(/C=C/C(=O)Nc2ccccc2C(=O)O)cc1OC` is lower in “activity change, negative = inhibition” value: 28.3% for the first, -20.8% for the second.

Going from `COc1cc(/C=C/C(=O)N2CCN(CC(=O)N3CCCC3)CC2)cc(OC)c1OC` to `COc1cc(OC)c(/C=C2/C(=O)Nc3ccccc32)c(OC)c1`, the “activity change, negative = inhibition” value falls from 16.8% to -1.9%.

Compared with `N#C/C(=C\c1ccc(O)c(O)c1)C(=O)c1ccc(O)c(O)c1`, `Oc1c(Br)cc(Br)c2cccnc12` is higher in “activity change, negative = inhibition” value: 24.3% for the first, 138% for the second.

In the case of `CCCCCCCCCCCCCCCCCCNC(=O)OCC(COP(=O)([O-])OCC[n+]1ccsc1)OC` (centres undefined), the “activity change, negative = inhibition” value is reported as 2.16%.

With `CC(=O)[C@]1(O)Cc2c(O)c3c(c(O)c2[C@@H](O[C@H]2C[C@H](N)[C@H](O)[C@H](C)O2)C1)C(=O)c1c(O)cccc1C3=O` the Potency was “inactive”.
For `CC1(C)C[C@@H]1C(=O)N/C(=C\CCCCSC[C@H](N)C(=O)O)C(=O)O`, the Potency was “inactive”.
In the case of `Ic1ccc(N2CCN(Cc3c[nH]c4ncccc34)CC2)cc1`, the Potency is reported as 1.12 µM (active).
In the case of `Fc1ccc(C(OCCCc2cnc[nH]2)c2ccc(F)cc2)cc1`, the Potency is reported as 1.41 µM (active).

First: O=C(O)Cc1ccc(-c2ccccc2)cc1
Second: CCCSc1ccc2nc(NC(=O)OC)[nH]c2c1
The “activity change, negative = inhibition” value of the first is higher: 6.36% [at 20.6 µM] for the first, -21.1% [at 20.6 µM] for the second.
